Laboratory results reported in paper PMC4336329 (PLoS ONE, 2015).
Among all 310,000 compounds or so, about 14,000 (4.5%) showed an effect of 50% or more. Effects have a minus sign here. Only a selection was taken, and strong results are over-represented in it overall.

Each molecule was assayed against human ether-à-go-go-related gene (hERG) potassium channel (human, UniProt Q12809) (assay: primary screen, population patch clamp on CHO cells stably expressing hERG; higher = less effect of the substance).
human ether-à-go-go-related gene (hERG) potassium channel, sequence (Q12809 whole entry, looked up): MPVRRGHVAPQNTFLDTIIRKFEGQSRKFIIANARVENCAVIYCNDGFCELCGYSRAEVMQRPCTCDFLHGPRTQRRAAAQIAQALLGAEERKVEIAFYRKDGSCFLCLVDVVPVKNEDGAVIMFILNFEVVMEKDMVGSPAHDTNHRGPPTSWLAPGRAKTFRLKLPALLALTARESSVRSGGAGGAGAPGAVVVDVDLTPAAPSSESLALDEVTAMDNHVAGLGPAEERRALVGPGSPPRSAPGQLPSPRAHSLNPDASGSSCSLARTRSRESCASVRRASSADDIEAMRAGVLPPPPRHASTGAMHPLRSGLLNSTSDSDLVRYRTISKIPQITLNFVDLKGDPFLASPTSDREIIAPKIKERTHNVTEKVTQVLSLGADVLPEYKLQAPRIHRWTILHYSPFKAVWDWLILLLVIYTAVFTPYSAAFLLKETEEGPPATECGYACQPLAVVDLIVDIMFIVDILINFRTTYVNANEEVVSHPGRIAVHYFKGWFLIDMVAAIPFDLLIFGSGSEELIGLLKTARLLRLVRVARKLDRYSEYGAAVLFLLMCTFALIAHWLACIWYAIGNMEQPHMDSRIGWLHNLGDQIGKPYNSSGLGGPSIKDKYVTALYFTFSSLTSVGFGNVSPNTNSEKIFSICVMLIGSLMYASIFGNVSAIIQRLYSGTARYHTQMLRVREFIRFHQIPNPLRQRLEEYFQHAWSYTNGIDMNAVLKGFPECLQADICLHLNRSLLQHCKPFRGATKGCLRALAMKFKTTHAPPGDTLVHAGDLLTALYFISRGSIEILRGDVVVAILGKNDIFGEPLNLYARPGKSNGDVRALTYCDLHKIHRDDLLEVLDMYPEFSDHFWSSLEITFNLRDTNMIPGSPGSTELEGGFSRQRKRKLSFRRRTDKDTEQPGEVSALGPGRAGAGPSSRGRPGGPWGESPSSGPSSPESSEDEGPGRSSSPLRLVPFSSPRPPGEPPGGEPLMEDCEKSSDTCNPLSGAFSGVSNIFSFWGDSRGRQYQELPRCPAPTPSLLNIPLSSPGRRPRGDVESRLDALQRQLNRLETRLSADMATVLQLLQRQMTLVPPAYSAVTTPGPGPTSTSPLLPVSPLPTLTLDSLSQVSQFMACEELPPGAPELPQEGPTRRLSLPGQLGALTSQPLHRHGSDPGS
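Also: peak tail current of the secondary pulse compared with the same well before compound.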

Row | Structure (SMILES) | hERG current change (%, negative = inhibition) at 10uM
1 | Cc1cc(-c2nn(-c3ccccc3F)cc2CN2CCC(O)CC2)c(C)s1 | -28.9%
2 | C1CCc2nc3c(nc2C1)CCCC3 | -10.7%
3 | COc1ccc(SC[C@H](CC(C)C)N2CCN(CCc3ccccc3)CCC2=O)cc1 | -71.3%
4 | COc1ccc(-n2c(Cc3cccn3C)nnc2SCC(=O)Nc2nccs2)cc1 | -9.82%
5 | CCOC(=O)C1CCCN(C(=O)CCCn2nc(C)n3c(cc4sccc43)c2=O)C1 (stereo not drawn) | -49.3%
6 | O=C(NCC(c1ccco1)N1CCc2ccccc2C1)c1cccc(Br)c1 (stereo not drawn) | -5.34%
7 | O=C(c1ccc(Cl)cc1)C1CCCN(C(=O)/C=C/c2ccccn2)C1 (stereo not drawn) | -51.9%
8 | COc1ccc(CN2CCN(Cc3cc4ccccc4o3)CC2CCO)c(F)c1 (stereo not drawn) | -60.9%
9 | O=C(CCCCCN1C(=O)c2ccccc2C1=O)Nc1ccc(S(=O)(=O)N2CCCCC2)cc1 | -46.6%
10 | O=C(Nc1ccccc1)N1CCN(Cc2ccc3c(c2)OCO3)CC1 | -26.1%
11 | Brc1ccc2c(c1)OCCOCCOCCOCCOCCO2 | -76.4%
12 | Cc1ccc(C(=O)Nc2ccc3c(c2)nc(CCNC(=O)c2ccco2)n3C)cc1 | 8.06%
13 | CCOC(=O)CSc1ncc(-c2cccc(Cl)c2)cn1 | -17.4%
14 | COc1ccc(NC(=O)OCC(C)C)cc1OC | 15.9%
15 | O=C(NN1C(=O)C2C3C=CC(C4CC34)C2C1=O)c1ccc(Br)cc1 (stereo not drawn) | 22.8%
16 | CC(C)C(c1nnnn1Cc1ccc(F)cc1)N1CCN(Cc2ccc3c(c2)OCO3)CC1 (stereo not drawn) | -43.3%
17 | COC(=O)c1ccc(NC(=O)CN2CCN(c3ccc(Cl)cc3)CC2)cc1 | 11.9%
18 | Cc1c(N=Cc2c(O)n(Cc3ccccc3)c(=O)[nH]c2=O)c(=O)n(-c2ccccc2)n1C | -5.81%
19 | Cc1ccc2c(C(=O)CN3CCN(C4CCCCC4)CC3)c(C)[nH]c2c1 | -55.1%
20 | Cc1cc(C)n2nc(SCC(=O)NC(=O)c3ccccc3Cl)nc2n1 | 0.516%
21 | Cc1ccc2c(c1)NC(=O)C(CC(=O)NCCCN1CCc3ccccc3C1)O2 (stereo not drawn) | -65.7%

Row | Structure (SMILES) | hERG current change (%, negative = inhibition) at 10uM
22 | CN=C1S/C(=C\c2ccc(Cl)cc2)C(=O)N1C | 27%
23 | Cc1ccc(NC(=O)C2CCN(S(=O)(=O)c3c(C)n[nH]c3C)CC2)nc1 | -23%
24 | Cc1n[nH]c(C)c1S(=O)(=O)N(C)Cc1ccco1 | 2.13%
25 | COc1ccc(S(=O)(=O)n2nc(OC(=O)c3cccs3)cc2N)cc1 | -3.07%
26 | COc1ccc(C(=O)C2CN(C)CC2C(=O)c2ccc(OC)cc2)cc1 (stereo not drawn) | -57.9%
27 | Cc1ccc(S(=O)(=O)N(C)C)cc1-n1c(SCC(=O)Nc2ccc(F)c(F)c2F)nc2ccccc2c1=O | 8.58%
28 | N#Cc1ccc(NC(=O)CN2C(=O)NC(Cc3ccccc3)C2=O)cc1 (stereo not drawn) | -57.7%
29 | CCCc1[nH]nc2c1C(c1ccc(OC)c(Cn3nnc4ccccc43)c1)C(C#N)=C(N)O2 (stereo not drawn) | -29.1%
30 | COc1ccc(S(=O)(=O)NCC2CCCO2)cc1NC(=O)c1ccc(Cl)cc1 (stereo not drawn) | -54%
31 | C/C(=N/NS(=O)(=O)c1ccc(C)cc1C)c1ccc2c(c1)OCO2 | -2.58%
32 | Cc1cccc(-c2nc(CN3CCCC(C(=O)NC4CCCCCC4)C3)c(C)o2)c1 (stereo not drawn) | -69.8%
33 | CCOc1ccc(NC(=S)NC(=O)/C=C/c2ccc(OC)cc2)c([N+](=O)[O-])c1 | 7.26%
34 | Cn1c(O)c(N=NC(=O)CNC(=O)c2cccnc2)c2ccccc21 | 15.1%
35 | O=C(O)CCC(=O)Nc1cc(C(F)(F)F)cc(C(F)(F)F)c1 | 15.1%
36 | O=C(CCC(F)(F)F)N1CCC(CO)(CCc2ccccc2)CC1 | -12%
37 | CC(C)(C)c1ccc(OCC(=O)Nc2cccc(S(=O)(=O)NC3=NCCCCC3)c2)cc1 | -18.9%
38 | CCOC(=O)C1CCCN(c2nc3ccccc3nc2C(C#N)C(=O)OCCOC)C1 (stereo not drawn) | -66%
39 | Cc1cccn2c(=O)c3cc(C(=O)NC4CCCCC4)c(=N)n(Cc4ccc(F)cc4)c3nc12 | -77.1%
40 | O=C(CSc1nnc(-c2cccnc2)n1Cc1ccccc1)NCc1ccccc1 | -14.1%
41 | COc1cc(C(=O)N2CCC(O)(c3ccccc3)CC2)cc(OC)c1OC | 14.7%
42 | CCNC(=O)N1CCCC(C(=O)c2ccc(C(F)(F)F)cc2)C1 (stereo not drawn) | -23.4%

Row | Structure (SMILES) | hERG current change (%, negative = inhibition) at 10uM
43 | COc1cccc(CN(C(=O)COc2ccccc2[N+](=O)[O-])C2CCS(=O)(=O)C2)c1 (stereo not drawn) | -42%
44 | Cc1cc(=O)n2nc(N3CCC(C(=O)NC(C)c4ccccc4)CC3)sc2n1 (stereo not drawn) | 5.85%
45 | O=C(CSc1nnc(-c2cccnc2)o1)Nc1cccc(F)c1 | -1.97%
46 | CC(=O)N1CCN(c2ccccc2NC(=O)c2ccc(C#N)cc2F)CC1 | -49.6%
47 | O=C(NCCCN1CCN(Cc2ccccc2)CC1)c1nnc(Cc2c(F)cccc2Cl)o1 | -63.1%
48 | Cn1c(=O)c2c([nH]c(=S)n2Cc2ccc(Cl)cc2)n(C)c1=O | 17%
49 | CCOC(=O)c1ccccc1NC(=S)N1CC(C)CC(C)C1 (stereo not drawn) | -7.45%
50 | C#CCNC(=O)C1=C[C@@H](c2ccc(C#C)cc2)C[C@@H](OCCCCO)O1 | -3.88%
51 | Cc1ccc(-c2nc(NCCCO)c3ccccc3n2)cc1 | -41.2%
52 | Cc1ccc(C(=O)Nc2ccc(Br)c(C(F)(F)F)c2)cc1 | 4.38%
53 | Brc1cccc(-c2nnc3n2CCC3)c1 | 2.98%
54 | O=C1CC[C@@H](CN(Cc2ccccc2)Cc2cn[nH]c2-c2cc3ccccc3o2)N1 | -6.77%
55 | O=C(Cc1ccc(F)cc1)N1CCN=C1SCc1ccc([N+](=O)[O-])cc1 | -47.3%
56 | COc1ccc(N2CCN(c3nc(=S)n(-c4ccccc4)c(C)c3C(C)=O)CC2)cc1 | -9.97%
57 | Cc1c(-c2ccccc2)cn2c1-c1ccc(C)n1CC2 | -0.42%
58 | CCCCn1c(O)c(/C=C/C=C/C=Nc2ccccc2)sc1=S | 31%
59 | Cc1c(NC(=O)CCC2CCCCC2)cc(C(=O)N2CCOCC2)cc1[N+](=O)[O-] | -10.2%
60 | O=C(COc1ccccc1Cl)NNC(=O)c1ccc(-n2cncn2)c([N+](=O)[O-])c1 | 10.9%
61 | NS(=O)(=O)c1ccc2nc(NC(=O)CS(=O)(=O)c3ccccc3)sc2c1 | 26.8%
62 | c1ccc(CCCCNCC2COc3ccccc3O2)cc1 (stereo not drawn) | -28.5%
63 | COc1ccc(CN2CCN(C3CCC3)CC2CCO)c(C)c1C (stereo not drawn) | 0.432%

Row | Structure (SMILES) | hERG current change (%, negative = inhibition) at 10uM
64 | Cc1cc(C)c(CN2CCC(n3nccc3NC(=O)c3ccccc3Cl)CC2)cc1C | -50.8%
65 | CC(C)N1CCC(N2CCN(Cc3ccc4nsnc4c3)CC2CCO)CC1 (stereo not drawn) | -8.62%
66 | CCCCn1c(SCC(=O)N(CC)C2CCS(=O)(=O)C2)nc2cc(S(N)(=O)=O)ccc21 (stereo not drawn) | -5.49%
67 | COc1ccc(CC(=O)Nc2cc(Cl)ccc2O)cc1 | -1.45%
68 | Cc1c(NC(=O)c2ccccc2NC(=O)COc2ccccc2)cccc1C(=O)O | 14.2%
69 | O=c1c2ccccc2nnn1Cc1ccccc1 | 35.3%
70 | Cc1ccccc1-n1ncc2c1CC(C)(C)CC2NC(=O)CCN1Cc2ccccc2C1=O (stereo not drawn) | -3.54%
71 | O=C(c1ccco1)N1N=C(c2ccco2)CC1c1ccc(Cl)cc1Cl (stereo not drawn) | 11.9%
72 | COc1ccc(-c2cc3nc(C)cc(N)n3n2)cc1 | 3.53%
73 | COc1cc(N(C)C)c([N+](=O)[O-])cc1C(=O)N1CCN(Cc2ccccc2)CC1 | 9.99%
74 | COc1cc(NS(=O)(=O)c2ccc(N)cc2)nc(OC)n1 | 9.57%
75 | Cc1ccc(OCC(=O)N2N=C(C(F)(F)F)CC2(O)C(C)(C)C)cc1C (stereo not drawn) | -15.9%
76 | Nc1cc(C(=O)N/N=C/c2cccc([N+](=O)[O-])c2)n[nH]c1=O | 7.18%
77 | Cl.O=S(=O)(NCC(c1ccco1)N1CCCCC1)c1cccc(C(F)(F)F)c1 (stereo not drawn) | -57.7%
78 | O=C(c1ccc(N2CCCCC2)c([N+](=O)[O-])c1)N1CCOCC1 | -22.6%
79 | Cc1cc(C)cc(N(CC(=O)Nc2ccc(C(F)(F)F)cc2)S(=O)(=O)c2c(C)[nH]c(=O)[nH]c2=O)c1 | -88%
80 | O=C(CNC(=O)c1ccc(Cl)cc1)c1ccc(Cl)cc1 | 7.28%
81 | COc1ccc(-c2cn3c(C)c(C(=O)N4CCc5ccccc5C4)sc3n2)cc1 | -31.9%
